In PubChem BioAssay AID1159580 (chemical genetic matrix, 2015):
Several values for one entry are separate records, joined by “and”; a condition that tells them apart may be missing. Equal values may be shown once. The whole screen tested about 5,500 compounds, of which about 2,000 (36%) were called active. Not shown: some 18% with an inconclusive outcome. Cut-off read from the data, not from the text of the source: active = normalized growth mostly below about 0.91 (no sharp cut-off); inconclusive = no clear call, values can overlap the other calls; inactive = mostly above about 0.92. Some of the results follow.

Test: chemical genetic growth profiling, strain panel (AID 1159580);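 note: tested at 20 µM; growth read once vehicle control cultures reached saturation at 30 °C; 1 = growth at the plate median or of vehicle wells; lower values mean less growth of the strain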
Details: growth OD
[1] = S. cerevisiae deletion strains, locus YDL101C, strain DUN1, stronger effect = lower value
[2] = S. cerevisiae deletion strains, locus YHR030C, strain SLT2, stronger effect = lower value
[3] = S. cerevisiae deletion strains, locus YHR079C, strain IRE1, stronger effect = lower value
[4] = S. cerevisiae deletion strains, locus YJL095W, strain BCK1, stronger effect = lower value
[5] = S. cerevisiae deletion strains, locus YJR066W, strain TOR1, stronger effect = lower value
[6] = S. cerevisiae deletion strains, locus YLR113W, strain HOG1, stronger effect = lower value
[7] = S. cerevisiae deletion strains, locus YNL183C, strain NPR1, stronger effect = lower value
[8] = S. cerevisiae deletion strains, locus YOR061W, strain CKA2, stronger effect = lower value
[9] = S. cerevisiae deletion strains, locus YOR231W, strain MKK1, stronger effect = lower value
[10] = S. cerevisiae deletion strains, locus YPL256C, strain CLN2, stronger effect = lower value

Measured: normalized growth

COc1cccc(-c2cc(=O)c3cc(OC)ccc3o2)c1
active: S. cerevisiae deletion strains, locus YBR021W, strain FUR4, stronger effect = lower value 0.816 | S. cerevisiae deletion strains, locus YCL029C, strain bik1, stronger effect = lower value 1.1 [resistant] | S. cerevisiae deletion strains, locus YDR101C, strain arx1, stronger effect = lower value 1.13 [resistant] | S. cerevisiae deletion strains, locus YDR502C, strain sam2, stronger effect = lower value 1.14 [resistant] | S. cerevisiae deletion strains, locus YHR094C, strain hxt1, stronger effect = lower value 1.18 [resistant] | S. cerevisiae deletion strains, locus YHR200W, strain rpn10, stronger effect = lower value 1.14 [resistant] | S. cerevisiae deletion strains, locus YIR030C, strain dcg1, stronger effect = lower value 1.12 [resistant] | S. cerevisiae deletion strains, locus YJL168C, strain set2, stronger effect = lower value 1.1 [resistant] | S. cerevisiae deletion strains, locus YKL009W, strain mrt4, stronger effect = lower value 0.713 | S. cerevisiae deletion strains, locus YLR371W, strain rom2, stronger effect = lower value 1.11 [resistant] | S. cerevisiae deletion strains, locus YNL271C, strain bni1, stronger effect = lower value 1.17 [resistant] | S. cerevisiae deletion strains, locus YNL307C, strain MCK1, stronger effect = lower value 1.14 [resistant] | S. cerevisiae deletion strains, locus YOR136W, strain idh2, stronger effect = lower value 1.18 [resistant] | S. cerevisiae deletion strains, locus YOR184W, strain ser1, stronger effect = lower value 1.14 [resistant] | S. cerevisiae deletion strains, locus YOR316C, strain cot1, stronger effect = lower value 1.12 [resistant] | S. cerevisiae deletion strains, locus YPR119W, strain clb2, stronger effect = lower value 1.11 [resistant] | S. cerevisiae deletion strains, locus YPR167C, strain met16, stronger effect = lower value 1.08 [resistant]
inactive: S. cerevisiae deletion strains, locus YAL013W, strain DEP1, stronger effect = lower value 0.993 | S. cerevisiae deletion strains, locus YBR229C, strain ROT2, stronger effect = lower value 0.992 | S. cerevisiae deletion strains, locus YDL035C, strain GPR1, stronger effect = lower value 0.98 | S. cerevisiae deletion strains, locus YDL074C, strain BRE1, stronger effect = lower value 0.914 | [1] 0.983 | S. cerevisiae deletion strains, locus YDL134C, strain PPH21, stronger effect = lower value 0.95 | S. cerevisiae deletion strains, locus YDL185W, strain tfp1, stronger effect = lower value 1.09 | S. cerevisiae deletion strains, locus YDL192W, strain arf1, stronger effect = lower value 1.04 | S. cerevisiae deletion strains, locus YDR150W, strain NUM1, stronger effect = lower value 1 | S. cerevisiae deletion strains, locus YDR162C, strain NBP2, stronger effect = lower value 0.968 | S. cerevisiae deletion strains, locus YDR318W, strain mcm21, stronger effect = lower value 1.05 | S. cerevisiae deletion strains, locus YDR388W, stronger effect = lower value 1.03 | S. cerevisiae deletion strains, locus YEL061C, strain CIN8, stronger effect = lower value 0.979 | S. cerevisiae deletion strains, locus YER155C, strain BEM2, stronger effect = lower value 1.07 | S. cerevisiae deletion strains, locus YER167W, strain BCK2, stronger effect = lower value 0.993 | S. cerevisiae deletion strains, locus YGL078C, strain dbp3, stronger effect = lower value 1.07 | S. cerevisiae deletion strains, locus YGL086W, strain mad1, stronger effect = lower value 1 | S. cerevisiae deletion strains, locus YGL248W, strain PDE1, stronger effect = lower value 0.944 | S. cerevisiae deletion strains, locus YGR135W, strain pre9, stronger effect = lower value 1.07 | S. cerevisiae deletion strains, locus YGR229C, strain SMI1, stronger effect = lower value 0.858 | S. cerevisiae deletion strains, locus YGR252W, strain gcn5, stronger effect = lower value 0.981 | [2] 0.958 and 0.966 | S. cerevisiae deletion strains, locus YHR079C, strain IRE1 (second series), stronger effect = lower value 0.987 | [3] 0.967 | S. cerevisiae deletion strains, locus YHR129C, strain ARP1, stronger effect = lower value 0.98 | S. cerevisiae deletion strains, locus YIL066C, strain RNR3, stronger effect = lower value 0.94 | S. cerevisiae deletion strains, locus YIL073C, strain SPO22, stronger effect = lower value 0.945 | S. cerevisiae deletion strains, locus YIL125W, strain kgd1, stronger effect = lower value 1.05 | [4] 0.857 and 0.963 | S. cerevisiae deletion strains, locus YJL134W, strain LCB3, stronger effect = lower value 1.01 | S. cerevisiae deletion strains, locus YJL187C, strain SWE1 (second series), stronger effect = lower value 0.954 | S. cerevisiae deletion strains, locus YJR043C, strain POL32, stronger effect = lower value 0.93 | [5] 0.916 | S. cerevisiae deletion strains, locus YJR075W, strain HOC1, stronger effect = lower value 0.959 | S. cerevisiae deletion strains, locus YKL068W, stronger effect = lower value 1.02 | S. cerevisiae deletion strains, locus YKL085W, strain MDH1 (second series), stronger effect = lower value 1.03 | S. cerevisiae deletion strains, locus YKL085W, strain MDH1, stronger effect = lower value 1.03 | S. cerevisiae deletion strains, locus YKL190W, strain CNB1, stronger effect = lower value 1.01 | S. cerevisiae deletion strains, locus YKR001C, strain vps1, stronger effect = lower value 0.998 | S. cerevisiae deletion strains, locus YLR039C, strain RIC1, stronger effect = lower value 0.995 | S. cerevisiae deletion strains, locus YLR058C, strain SHM2, stronger effect = lower value 0.968 | S. cerevisiae deletion strains, locus YLR102C, strain apc9, stronger effect = lower value 1.03 | [6] 0.983 | S. cerevisiae deletion strains, locus YLR262C, strain YPT6, stronger effect = lower value 1.06 | S. cerevisiae deletion strains, locus YLR268W, strain sec22, stronger effect = lower value 1.07 | S. cerevisiae deletion strains, locus YLR330W, strain CHS5, stronger effect = lower value 0.952 | S. cerevisiae deletion strains, locus YLR342W, strain FKS1 (second series), stronger effect = lower value 0.891 | S. cerevisiae deletion strains, locus YLR418C, strain cdc73, stronger effect = lower value 0.895 | S. cerevisiae deletion strains, locus YML016C, strain PPZ1, stronger effect = lower value 0.987 | S. cerevisiae deletion strains, locus YML032C, strain rad52, stronger effect = lower value 0.934 | S. cerevisiae deletion strains, locus YML124C, strain tub3, stronger effect = lower value 1.04 | S. cerevisiae deletion strains, locus YMR078C, strain ctf18, stronger effect = lower value 1.06 | S. cerevisiae deletion strains, locus YMR223W, strain ubp8, stronger effect = lower value 1.09 | S. cerevisiae deletion strains, locus YMR263W, strain SAP30, stronger effect = lower value 0.935 | S. cerevisiae deletion strains, locus YMR307W, strain GAS1, stronger effect = lower value 0.969 | S. cerevisiae deletion strains, locus YNL067W, strain RPL9B, stronger effect = lower value 0.946 | S. cerevisiae deletion strains, locus YNL128W, strain TEP1, stronger effect = lower value 0.99 | [7] 0.96 | S. cerevisiae deletion strains, locus YNL233W, strain BNI4, stronger effect = lower value 0.889 | S. cerevisiae deletion strains, locus YNL250W, strain rad50, stronger effect = lower value 1.05 | S. cerevisiae deletion strains, locus YNL298W, strain CLA4, stronger effect = lower value 0.992 | S. cerevisiae deletion strains, locus YNL322C, strain KRE1, stronger effect = lower value 0.999 | S. cerevisiae deletion strains, locus YNR052C, strain pop2, stronger effect = lower value 1.03 | S. cerevisiae deletion strains, locus YOL006C, strain TOP1, stronger effect = lower value 0.723 | S. cerevisiae deletion strains, locus YOL012C, strain htz1 0.822 | S. cerevisiae deletion strains, locus YOL147C, strain pex11, stronger effect = lower value 0.969 | [8] 1 | S. cerevisiae deletion strains, locus YOR069W, strain VPS5, stronger effect = lower value 1 | [9] 0.977 | [10] 0.982 | S. cerevisiae deletion strains, locus YPR141C, strain kar3, stronger effect = lower value 1.07 | S. cerevisiae deletion strains, locus YPR163C, strain tif3, stronger effect = lower value 1.07 | S. cerevisiae deletion strains, strain wtn01, stronger effect = lower value 1.09 | S. cerevisiae strains, strain wild type, stronger effect = lower value 0.972

N#CCCCCOc1ccc2c(=O)cc(-c3ccccc3)oc2c1
active: [10] 1.15 [resistant]
inactive: S. cerevisiae deletion strains, locus YAR019C, strain CDC15, stronger effect = lower value 0.99 | S. cerevisiae deletion strains, locus YBL105C, strain PKC1, stronger effect = lower value 0.978 | S. cerevisiae deletion strains, locus YBR135W, strain CKS1, stronger effect = lower value 0.977 | S. cerevisiae deletion strains, locus YBR136W, strain MEC1, stronger effect = lower value 0.977 | S. cerevisiae deletion strains, locus YBR160W, strain CDC28, stronger effect = lower value 0.977 | S. cerevisiae deletion strains, locus YDL017W, strain CDC7, stronger effect = lower value 0.988 | S. cerevisiae deletion strains, locus YDL028C, strain MPS1, stronger effect = lower value 0.981 | [1] 0.972 | S. cerevisiae deletion strains, locus YDL108W, strain KIN28, stronger effect = lower value 0.977 | S. cerevisiae deletion strains, locus YDL132W, strain cdc53, stronger effect = lower value 0.971 | S. cerevisiae deletion strains, locus YDL214C, strain PRR2, stronger effect = lower value 0.946 | S. cerevisiae deletion strains, locus YDR052C, strain DBF4, stronger effect = lower value 0.989 | S. cerevisiae deletion strains, locus YDR054C, strain cdc34, stronger effect = lower value 0.988 | S. cerevisiae deletion strains, locus YDR226W, strain ADK1, stronger effect = lower value 0.977 | S. cerevisiae deletion strains, locus YDR477W, strain SNF1, stronger effect = lower value 0.959 | S. cerevisiae deletion strains, locus YER123W, strain YCK3, stronger effect = lower value 0.954 | S. cerevisiae deletion strains, locus YER133W, strain GLC7, stronger effect = lower value 0.972 | S. cerevisiae deletion strains, locus YFL009W, strain cdc4, stronger effect = lower value 0.979 | S. cerevisiae deletion strains, locus YFL029C, strain CAK1, stronger effect = lower value 0.989 | S. cerevisiae deletion strains, locus YFR003C, strain YPI1, stronger effect = lower value 0.981 | S. cerevisiae deletion strains, locus YFR019W, strain FAB1, stronger effect = lower value 0.961 | S. cerevisiae deletion strains, locus YFR028C, strain CDC14, stronger effect = lower value 0.974 | S. cerevisiae deletion strains, locus YGR040W, strain KSS1, stronger effect = lower value 0.94 | S. cerevisiae deletion strains, locus YGR052W, strain FMP48, stronger effect = lower value 0.972 | S. cerevisiae deletion strains, locus YGR092W, strain DBF2, stronger effect = lower value 0.938 | [2] 1.08 | [3] 1.08 | S. cerevisiae deletion strains, locus YHR082C, strain KSP1, stronger effect = lower value 1.07 | S. cerevisiae deletion strains, locus YHR205W, strain SCH9, stronger effect = lower value 0.976 | S. cerevisiae deletion strains, locus YIL147C, strain SLN1, stronger effect = lower value 0.974 | [4] 0.933 | S. cerevisiae deletion strains, locus YJL128C, strain PBS2, stronger effect = lower value 0.938 | S. cerevisiae deletion strains, locus YJL157C, strain FAR1, stronger effect = lower value 0.971 | S. cerevisiae deletion strains, locus YJR016C, strain ILV3, stronger effect = lower value 0.967 | S. cerevisiae deletion strains, locus YJR066W, strain TOR1 (second series), stronger effect = lower value 0.914 | [5] 1.04 | S. cerevisiae deletion strains, locus YKL048C, strain ELM1, stronger effect = lower value 0.966 | S. cerevisiae deletion strains, locus YKL067W, strain YNK1, stronger effect = lower value 0.956 | S. cerevisiae deletion strains, locus YKL101W, strain HSL1, stronger effect = lower value 0.936 | S. cerevisiae deletion strains, locus YKL193C, strain SDS22, stronger effect = lower value 0.969 | S. cerevisiae deletion strains, locus YKL203C, strain TOR2, stronger effect = lower value 1.01 | [6] 0.955 | S. cerevisiae deletion strains, locus YLR133W, strain CKI1, stronger effect = lower value 0.965 | S. cerevisiae deletion strains, locus YLR403W, strain SFP1, stronger effect = lower value 0.921 | S. cerevisiae deletion strains, locus YML070W, strain DAK1, stronger effect = lower value 0.956 | S. cerevisiae deletion strains, locus YMR001C, strain CDC5, stronger effect = lower value 0.978 | S. cerevisiae deletion strains, locus YMR205C, strain PFK2 (second series), stronger effect = lower value 0.967 | S. cerevisiae deletion strains, locus YMR277W, strain FCP1, stronger effect = lower value 0.976 | S. cerevisiae deletion strains, locus YNL006W, strain LST8, stronger effect = lower value 0.987 | S. cerevisiae deletion strains, locus YNL020C, strain ARK1, stronger effect = lower value 0.956 | S. cerevisiae deletion strains, locus YNL161W, strain CBK1, stronger effect = lower value 0.98 | [7] 1.02 | S. cerevisiae deletion strains, locus YNL207W, strain RIO2, stronger effect = lower value 0.965 | S. cerevisiae deletion strains, locus YNL222W, strain SSU72, stronger effect = lower value 0.982 | S. cerevisiae deletion strains, locus YNL307C, strain MCK1 (second series), stronger effect = lower value 0.927 | S. cerevisiae deletion strains, locus YOL078W, strain AVO1, stronger effect = lower value 0.972 | S. cerevisiae deletion strains, locus YOL136C, strain PFK27, stronger effect = lower value 0.919 | [8] 0.961 | S. cerevisiae deletion strains, locus YOR119C, strain RIO1, stronger effect = lower value 1.01 | [9] 0.964 | S. cerevisiae deletion strains, locus YOR329C, strain SCD5, stronger effect = lower value 0.984 | S. cerevisiae deletion strains, locus YPL031C, strain PHO85, stronger effect = lower value 0.968 | S. cerevisiae deletion strains, locus YPL153C, strain RAD53, stronger effect = lower value 0.953 | S. cerevisiae deletion strains, locus YPL204W, strain HRR25, stronger effect = lower value 0.943 | S. cerevisiae deletion strains, locus YPL209C, strain IPL1, stronger effect = lower value 0.982 | S. cerevisiae deletion strains, locus YPR025C, strain CCL1, stronger effect = lower value 0.982 | S. cerevisiae deletion strains, locus YPR106W, strain ISR1, stronger effect = lower value 0.983 | S. cerevisiae deletion strains, locus YPR111W, strain DBF20, stronger effect = lower value 0.961 | S. cerevisiae deletion strains, strain NNK1, stronger effect = lower value 0.975 | S. cerevisiae deletion strains, strain TSCII, stronger effect = lower value 0.976
